Assay results: PubChem BioAssay AID1159580 (chemical genetic matrix, 2015)
Screen size: about 5,500 compounds; about 2,000 (36%) were called active. About 18% were inconclusive and are not listed. No stated cut-off is given here; in the data, active means normalized growth mostly below about 0.91 (no sharp cut-off); inconclusive means no clear call, values can overlap the other calls; inactive means mostly above about 0.92. This is one part of the list.

Test: chemical genetic growth profiling, strain panel (AID 1159580);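 further: tested at 20 µM; growth read once vehicle control cultures reached saturation at 30 °C; 1 = growth at the plate median or of vehicle wells; lower values mean less growth of the strain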
Details: growth OD
[1] = S. cerevisiae deletion strains, locus YAL013W, strain DEP1, active compounds read low
[2] = S. cerevisiae deletion strains, locus YBR229C, strain ROT2, active compounds read low
[3] = S. cerevisiae deletion strains, locus YDL101C, strain DUN1, active compounds read low
[4] = S. cerevisiae deletion strains, locus YDR150W, strain NUM1, active compounds read low
[5] = S. cerevisiae deletion strains, locus YEL061C, strain CIN8, active compounds read low
[6] = S. cerevisiae deletion strains, locus YGR078C, strain PAC10, active compounds read low
[7] = S. cerevisiae deletion strains, locus YHR030C, strain SLT2, active compounds read low
[8] = S. cerevisiae deletion strains, locus YHR087W, strain rtc3, active compounds read low
[9] = S. cerevisiae deletion strains, locus YJL187C, strain SWE1, active compounds read low
[10] = S. cerevisiae deletion strains, locus YJR043C, strain POL32, active compounds read low
[11] = S. cerevisiae deletion strains, locus YJR075W, strain HOC1, active compounds read low
[12] = S. cerevisiae deletion strains, locus YKL190W, strain CNB1, active compounds read low
[13] = S. cerevisiae deletion strains, locus YLR039C, strain RIC1, active compounds read low
[14] = S. cerevisiae deletion strains, locus YLR058C, strain SHM2 (second series), active compounds read low
[15] = S. cerevisiae deletion strains, locus YLR085C, strain ARP6, active compounds read low
[16] = S. cerevisiae deletion strains, locus YLR262C, strain YPT6, active compounds read low
[17] = S. cerevisiae deletion strains, locus YML094W, strain GIM5, active compounds read low
[18] = S. cerevisiae deletion strains, locus YMR219W, strain ESC1, active compounds read low
[19] = S. cerevisiae deletion strains, locus YMR263W, strain SAP30, active compounds read low
[20] = S. cerevisiae deletion strains, locus YNL153C, strain GIM3, active compounds read low
[21] = S. cerevisiae deletion strains, locus YNL298W, strain CLA4 (second series), active compounds read low
[22] = S. cerevisiae deletion strains, locus YNL322C, strain KRE1, active compounds read low
[23] = S. cerevisiae deletion strains, locus YNR030W, strain Alg12, active compounds read low
[24] = S. cerevisiae deletion strains, locus YPL055C, strain LGE1, active compounds read low
[25] = S. cerevisiae deletion strains, locus YPL241C, strain CIN2, active compounds read low
[26] = S. cerevisiae deletion strains, locus YPR135W, strain CTF4, active compounds read low
[27] = S. cerevisiae strains, strain wild type, active compounds read low
[28] = S. cerevisiae deletion strains, locus YGR229C, strain SMI1, active compounds read low
[29] = S. cerevisiae deletion strains, locus YAL040C, strain CLN3, active compounds read low
[30] = S. cerevisiae deletion strains, locus YCL061C, strain MRC1 (second series), active compounds read low
[31] = S. cerevisiae deletion strains, locus YDR363W, strain ESC2, active compounds read low
[32] = S. cerevisiae deletion strains, locus YER002W, strain NOP16, active compounds read low
[33] = S. cerevisiae deletion strains, locus YMR307W, strain GAS1, active compounds read low
[34] = S. cerevisiae deletion strains, locus YNL175C, strain NOP13, active compounds read low
[35] = S. cerevisiae deletion strains, locus YNL197C, strain WHI3, active compounds read low
[36] = S. cerevisiae deletion strains, locus YNL224C, strain SQS1, active compounds read low
[37] = S. cerevisiae deletion strains, locus YOR083W, strain WHI5 (second series), active compounds read low
[38] = S. cerevisiae deletion strains, locus YCL061C, strain MRC1, active compounds read low
[39] = S. cerevisiae deletion strains, locus YDL134C, strain PPH21, active compounds read low
[40] = S. cerevisiae deletion strains, locus YOL006C, strain TOP1, active compounds read low

Measured: normalized growth

Cc1cc(=O)n(-c2ccc([N+](=O)[O-])cc2)[nH]1
inactive: [3] 0.955 | [4] 0.905 | [5] 0.958 | [14] 0.965 | S. cerevisiae deletion strains, locus YNL128W, strain TEP1, active compounds read low 0.957 | [22] 0.989
active: [1] 0.509 | [2] 0.867 | [6] 0.927 | [7] 0.34 | [8] 0.8 | [9] 0.814 | [10] 0.718 | [11] 0.847 | [12] 0.726 | [13] 0.437 | [15] 0.592 | [16] 0.583 | [17] 0.84 | [18] 0.9 | [19] 0.85 | [20] 0.884 | [21] 0.821 | [23] 0.811 | [24] 0.69 | [25] 0.811 | [26] 0.504 | [27] 0.866

O=C1c2ccccc2C(=O)N1CN(CCSc1ccccc1)CN1C(=O)c2ccccc2C1=O
inactive: [1] 1.01 | [2] 0.987 | [3] 0.992 | [4] 0.993 | [5] 0.987 | [6] 0.993 | [28] 1 | [7] 1.01 | [8] 0.986 | [9] 1.03 | [10] 1.01 | [11] 0.981 | [12] 1 | [13] 0.986 | [14] 1 | [15] 0.957 | [16] 1.07 | [17] 0.973 | [18] 0.992 | [19] 1.01 | [20] 1.01 | [21] 0.978 | [22] 0.994 | [23] 1 | [24] 0.995 | [25] 0.964 | [26] 1.05

O=C1C(SCCO)=C(SCCO)C(=O)c2ccccc21
inactive: [29] 1.06 | [30] 0.982 | [4] 0.981 | [31] 0.966 | [32] 1.04 | [6] 0.982 | [34] 0.988 | [35] 0.99 | [36] 0.985 | [25] 0.996
active: [33] 0.751 | [37] 0.858

OCc1ccccc1-c1ccccc1
inactive: [1] 0.995 | [2] 0.984 | [38] 0.957 | [3] 0.941 | [39] 0.985 | [4] 0.924 | [5] 0.987 | [6] 0.985 | [28] 0.993 | [7] 0.984 | [8] 1.01 | [9] 1 | [10] 0.971 | [11] 1.02 | [12] 1.01 | [13] 0.952 | [14] 1.02 | [15] 1.03 | [16] 0.99 | [17] 0.959 | [18] 0.99 | [19] 0.987 | [20] 0.95 | [21] 1 | [22] 1.02 | [23] 0.994 | [40] 0.997 | [24] 0.85 | [25] 0.988 | [26] 0.976 | [27] 1.01

O=C(O)CSC1CCS(=O)(=O)C1 (stereo not drawn)
inactive: [1] 1.02 | [2] 0.998 | [38] 1.02 | [3] 1.02 | [39] 1.02 | [4] 0.956 | [5] 1.04 | [6] 1.01 | [7] 1.05 | [8] 1.01 | [10] 1 | [11] 1.06 | [12] 1.01 | [13] 1.06 | [14] 1.01 | [15] 1 | [16] 1.06 | [17] 1.03 | [18] 1 | [19] 1 | [20] 0.997 | [21] 1.01 | [22] 1.03 | [23] 1 | [24] 0.906 | [25] 1.01 | [26] 1.02 | [27] 1.01

NC(=S)CSc1ccccc1
active: [5] 0.87 | [7] 0.62 | [12] 0.864 | [15] 0.591 | [21] 0.711 | [23] 0.681 | [40] 0.31 | [25] 0.832 | [27] 0.888
inactive: [1] 0.937 | [2] 0.969 | [3] 1.01 | [4] 0.921 | [6] 0.99 | [28] 0.991 | [8] 1.03 | [9] 0.969 | [10] 0.924 | [11] 1.04 | [13] 0.883 | [14] 1 | [16] 0.919 | [17] 0.892 | [18] 0.999 | [20] 0.981 | [22] 1.04 | [24] 0.855 | [26] 0.679

N=C(N)c1ccccc1
inactive: [1] 1.01 | [29] 0.991 | [30] 1.01 | [4] 1 | [31] 1.01 | [32] 1.02 | [20] 1.07 | [34] 0.999 | [35] 1.03 | [36] 1.01 | [22] 1.02 | [37] 1.06

Cn1c(CSc2ccccc2)n[nH]c1=S
inactive: [1] 0.997 | [2] 0.99 | [3] 0.994 | [39] 1.01 | [4] 0.949 | [5] 1.02 | [6] 0.977 | [7] 1.01 | [8] 0.982 | [10] 0.978 | [11] 0.987 | [13] 1.05 | [14] 0.998 | [15] 1.09 | [16] 1.04 | [17] 1.01 | [18] 0.992 | [19] 0.963 | [33] 1.2 | [20] 0.981 | [21] 1.03 | [22] 1.01 | [23] 1.02 | [24] 0.965 | [25] 1.02 | [26] 1.04 | [27] 1.01
